# In PMC4336329 (PLoS ONE, 2015):
# The campaign covered roughly 310,000 compounds. About 14,000 (4.5%) showed an effect of 50% or more. Effects have a minus sign here. Shown is part of a subset that was picked to be rich in strong results.
# Biological target: human ether-à-go-go-related gene (hERG) potassium channel (human, UniProt Q12809)
# Assay: primary screen, population patch clamp on CHO cells stably expressing hERG; higher = less effect of the substance
# 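Also: peak tail current of the secondary pulse compared with the same well before compound.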
# Sequence of human ether-à-go-go-related gene (hERG) potassium channel (Q12809 whole entry, looked up): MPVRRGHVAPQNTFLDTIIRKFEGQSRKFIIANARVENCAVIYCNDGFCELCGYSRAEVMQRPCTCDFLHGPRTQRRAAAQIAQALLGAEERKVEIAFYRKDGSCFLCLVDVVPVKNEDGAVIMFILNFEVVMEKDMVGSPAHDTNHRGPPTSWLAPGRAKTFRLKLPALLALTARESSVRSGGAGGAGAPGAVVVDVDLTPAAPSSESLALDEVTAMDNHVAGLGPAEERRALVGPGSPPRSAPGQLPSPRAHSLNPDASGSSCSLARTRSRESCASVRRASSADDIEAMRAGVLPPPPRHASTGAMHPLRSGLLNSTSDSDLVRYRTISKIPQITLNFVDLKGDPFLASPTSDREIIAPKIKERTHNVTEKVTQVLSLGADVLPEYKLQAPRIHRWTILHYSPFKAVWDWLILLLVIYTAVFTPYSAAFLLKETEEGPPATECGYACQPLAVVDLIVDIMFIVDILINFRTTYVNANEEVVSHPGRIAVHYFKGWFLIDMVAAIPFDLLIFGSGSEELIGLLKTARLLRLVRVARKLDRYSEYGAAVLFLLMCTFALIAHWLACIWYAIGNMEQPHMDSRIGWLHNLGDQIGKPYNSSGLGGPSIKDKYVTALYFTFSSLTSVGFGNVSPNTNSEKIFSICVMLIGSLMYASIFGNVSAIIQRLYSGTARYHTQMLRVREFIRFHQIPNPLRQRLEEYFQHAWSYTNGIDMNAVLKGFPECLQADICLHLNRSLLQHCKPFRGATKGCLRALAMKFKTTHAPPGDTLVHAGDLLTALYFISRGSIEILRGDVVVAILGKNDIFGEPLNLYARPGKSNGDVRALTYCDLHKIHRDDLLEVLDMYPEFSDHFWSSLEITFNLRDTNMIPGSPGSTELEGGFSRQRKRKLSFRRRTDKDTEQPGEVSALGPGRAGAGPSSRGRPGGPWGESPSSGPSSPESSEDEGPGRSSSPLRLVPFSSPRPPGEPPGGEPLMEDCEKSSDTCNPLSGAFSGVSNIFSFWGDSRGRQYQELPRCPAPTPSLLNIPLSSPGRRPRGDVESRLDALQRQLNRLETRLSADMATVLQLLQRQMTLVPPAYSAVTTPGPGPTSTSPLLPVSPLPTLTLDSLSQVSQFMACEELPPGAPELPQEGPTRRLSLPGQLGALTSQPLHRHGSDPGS
row,Structure (SMILES),"hERG current change (%, negative = inhibition) at 10uM"
1,O=C(c1ccco1)N1CCN(Cc2c(F)cccc2Cl)CC1,-9.87%
2,Cc1ccc(N2CC(C(=O)N3CCC4(CC3)CC(=O)c3ccccc3O4)CC2=O)cc1 (stereo not shown),-71.6%
3,COc1ccc(S(=O)(=O)N(CC(=O)N2CCN(C)CC2)C2CCCCC2)cc1OC,-7.66%
4,S=C(NCc1ccccc1)N1CCCCC1,-1.03%
5,O=C1CC(NNc2nc3ccccc3s2)C(=O)N1c1ccc(F)cc1 (stereo not shown),3.25%
6,CC(C)CNC(=O)C1CCN(S(=O)(=O)c2ccc(-n3cnnn3)cc2)CC1,-55.3%
7,CC(=O)c1cccc(NC(=O)CN2CCN(Cc3ccccc3)CC2)c1.Cl,-10.9%
8,Cc1ccc(C(=O)c2c3ccc(C(F)(F)F)cc3[n+]([O-])n2CCC[NH3+])cc1.O=C([O-])C(F)(F)F,-75%
9,O=C(c1ccc(F)cc1)C1CCN(C(=S)Nc2ccccc2)CC1,-28.8%
10,COc1cc2c(cc1OC)C(c1ccccc1F)OC(=O)C2 (stereo not shown),6.96%
11,CCOC(=O)c1c(NC=O)sc2c1CCC2,-2.89%
12,CCOc1ccc(NC(=O)c2ccc(NC(=S)NC3CCCCC3)cc2)cc1,20.9%
13,NC(=O)c1ccsc1NC(=O)c1cccs1,-13.6%
14,Cc1ccc(N(Cc2ccccc2)C(=O)c2cccc(S(=O)(=O)N3CCN(C)CC3)c2)cc1,-52.7%
15,Cc1cccc(CSCCNC(=O)c2ccc(CN3CCOCC3)cc2)c1,-28.3%
16,CN(CCO)S(=O)(=O)c1ccc2c(c1)C(=NN)c1cc(S(=O)(=O)N(C)CCO)ccc1-2,9.76%
17,Cc1cc(C)c(C)c(S(=O)(=O)N2CCC(C(=O)NCCCN3CCCC3=O)CC2)c1C,-70%
18,O=C(O)c1cccc(-n2c(-c3cnccn3)n[nH]c2=S)c1,20.4%
19,CCOC(=O)CC1COCCN1C(=O)c1cc(COc2ccc(F)c(F)c2)on1 (stereo not shown),-61.5%
20,CCOc1ccc(NC(=O)Nc2ccc3c(c2)nc(C)n3C)cc1,1.49%
21,CC(=O)c1sc(NC(=O)c2cc(=O)c3ccccc3o2)nc1C,10.1%
22,COC(=O)c1ccc(N2CCN(C(=O)c3ccccc3)CC2)c(NC(C)=O)c1,-39.8%

row,Structure (SMILES),"hERG current change (%, negative = inhibition) at 10uM"
1,Cc1ccc2nc(-c3ccc(-c4cccc(Cl)c4)cc3)c(NCc3ccccc3)n2c1.O=C(O)C(F)(F)F,-1.52%
2,NC(=O)Cn1c(=O)n(Cc2ccco2)c(=O)c2c3c(sc21)CCCCC3,5.2%
3,COc1ccc(-n2c3c(c(=O)[nH]c2=O)C(NC(=O)c2ccncc2)(C(F)(F)F)C(=O)N3)cc1 (stereo not shown),18.1%
4,Cc1ccc(SCc2cn3cccnc3n2)cc1,11.1%
5,Cc1ccc(C(=O)Nc2ccc3c(c2)OCO3)cc1S(=O)(=O)N1CCCCC1,-18.8%
6,CC(NC1c2ccccc2-c2ccccc21)c1ccccc1 (stereo not shown),9.54%
7,C#CCOCCOCCOCCNc1nc(N2CCN(C(=O)[C@H](CCC(=O)O)n3cc(C(N)CO)nn3)CC2)nc(N2CCN(C(=O)[C@H](Cc3ccc(O)cc3)n3cc(C(N)[C@H](C)CC)nn3)CC2)n1.Cl (stereo partly shown),9.89%
8,COc1cccc(CNC(=O)CN2C(=O)COc3ccc(S(=O)(=O)N4CCCCCC4)cc32)c1,24.8%
9,COc1ccc(N2CCN(Cc3nc(N)nc(Nc4ccc(C)c(Cl)c4)n3)CC2)cc1,-63.1%
10,COc1ccc(CCC(=O)Nc2ccc(N3CCOCC3)cc2)cc1,-12.9%
11,CC(=O)Nc1ccc2c(c1)OCCOCCOc1cc(NC(C)=O)ccc1OCCO2,-4.52%
12,CCOC(=O)c1ccc(NC2c3ccccc3C(=O)N2c2ccccn2)cc1 (stereo not shown),9.93%
13,COC(=O)CN1C(=O)Nc2ccc(Br)cc2C1c1ccccc1 (stereo not shown),-14.6%
14,Cn1c(SCc2nc3ccccc3c(=O)[nH]2)nc2ccccc21,0.933%
15,CCOc1ccccc1CN1CCN(Cc2cc(=O)c3ccccc3[nH]2)CC1CCO (stereo not shown),-66.6%
16,O=C(Cn1ncc2c3ccccc3n(Cc3ccc(F)cc3)c2c1=O)N1CCC2(CC1)OCCO2,-67.2%
17,CCCCCC(=O)NNC(=O)c1c(O)c2ccccc2n(CC)c1=O,-13.5%
18,COc1cccc(CN2CC(C(=O)NCc3ccc(C)c(F)c3)CCC2=O)c1 (stereo not shown),-40.8%
19,COc1cc(OC)c(/C=N/NC(=O)c2ccc(Cn3nc([N+](=O)[O-])cc3C)cc2)c(OC)c1,-37.1%
20,CCN1CCN(c2cc(C)c3cc(NC(=O)c4cnccn4)ccc3n2)CC1,-16.2%
21,O=C1NC(=O)C(CCc2ccncc2)(CCc2ccncc2)C(=O)N1Cc1ccc(F)cc1,-76.6%
22,O=C(Nc1ccccc1C(F)(F)F)N1CCCCCC1,8.71%

row,Structure (SMILES),"hERG current change (%, negative = inhibition) at 10uM"
1,COc1ccc(CNCCc2ccc3c(c2)OCO3)c(OC)c1OC.O=C(O)C(=O)O,-29.9%
2,CCOc1ccccc1CN1CCCC(C(=O)c2cc(F)ccc2F)C1 (stereo not shown),-50.8%
3,COc1ccc(C(=O)N2CCN(c3ccc(NC(=O)Cc4ccccc4)cc3)CC2)cc1,-31.8%
4,CN(Cc1cccc(Cl)c1)C(=O)C1CCN(C(=O)Nc2ccccc2)CC1,-55.9%
5,O=C(NCCOc1cccc2cccnc12)c1cccs1,-12.8%
6,COc1ccc2ccccc2c1CNCc1ccc(C)cc1.O=C(O)C(=O)O,-69.7%
7,CC(=O)Nc1ccc(S(=O)(=O)NNC(=S)NCc2ccco2)cc1,12.1%
8,CC(C)CCN1CCN(CCCn2cccn2)CC1CCO (stereo not shown),-6.72%
9,CCc1ccc(CN(C)C(=O)CC2C(=O)NCCN2Cc2ccoc2)cc1 (stereo not shown),4.18%
10,COc1cc(OC)c(OC)cc1CNC(=O)c1cc(=O)c2ccccc2o1,8.48%
11,CCOC(=O)C1CCN(C(=O)c2ccccc2CCc2ccccc2)CC1,-8.95%
12,CC(C)CN(C(=O)COC(=O)c1cccc2ccccc12)c1c(N)n(Cc2ccccc2)c(=O)[nH]c1=O,6.01%
13,O=C1c2ccccc2C(=O)N1CCCc1nc2ccccc2c(=O)n1-c1cccnc1,-39.7%
14,O=[N+]([O-])c1cccc(CSc2nc3ccccc3[nH]2)c1,-15.6%
15,COc1ccc(CCC(=O)Nc2nc3ccccc3[nH]2)cc1,14.3%
16,COc1ccc(C2C(=O)N(C3CCCCC3)CC(=O)N2C2CCCCC2)cc1 (stereo not shown),-51.7%
17,COc1ccc(S(=O)(=O)N2CCCCC2)cc1NC(=O)c1cc([N+](=O)[O-])ccc1N1CCOCC1,-30.4%
18,Cc1c(C)n(C)c2ccc(C(=O)NCCCN3CCN(c4ccccc4F)CC3)cc12,-54.2%
19,COC(=O)CNc1cc(S(=O)(=O)N2CCCCC2)ccc1Oc1cccc(C)c1,-30.7%
20,Cc1ccccc1OCC(=O)O/N=C(\N)Cc1cccs1,5.34%
21,COc1cc(CN2CCCC(C(=O)c3ccccc3SC)C2)cc(OC)c1 (stereo not shown),-74.4%
22,CN1CCN(CCOCCOc2ccc(Br)cc2Cl)CC1.O=C(O)C(=O)O,-14.2%

row,Structure (SMILES),"hERG current change (%, negative = inhibition) at 10uM"
1,Cl.N=c1n(CCO)c2ccccc2n1CCOc1ccc(Cl)cc1Cl,-63.8%
2,Cc1cc(C(C)(C)C)cc(C)c1C(=O)O,0.0126%
3,COc1cccc(NC(=O)CN(C)CC(=O)c2c(N)n(Cc3ccccc3)c(=O)n(C)c2=O)c1,-8.12%
4,COc1ccc(F)cc1C(=O)C1CCCN(C(=O)C2=C(C)OCCO2)C1 (stereo not shown),1.15%
5,COc1cccc(C(c2nnnn2Cc2ccccc2)N2CCN(C(=O)c3ccco3)CC2)c1OC (stereo not shown),-30.2%
6,O=C(CSC1CS(=O)(=O)c2cc([N+](=O)[O-])ccc21)NNC(=O)c1ccccc1 (stereo not shown),-20.7%
7,CN(C)S(=O)(=O)N1CCc2ccccc2C1,2.94%
8,COc1ccc(S(=O)(=O)N2CCC(C(=O)NC3(C)CCS(=O)(=O)C3)CC2)cc1OC (stereo not shown),7.87%
9,Cn1c2ccccc2c(=O)c2ccc(C#CC3(O)CCCCC3)cc21,1.63%
10,O=C(CSc1nn(-c2ccccc2)c(=S)s1)Nn1cnnc1,14.8%
11,C/C(=N/NC(=O)c1ccc(Br)o1)c1cccc(NC(=O)c2ccc(F)cc2)c1,-58.9%
12,CCCCNC(=O)C1CCN(c2nc(C)cc(C)n2)CC1,17%
13,COc1ccc(N(C(=O)Cn2nnc(-c3ccc(F)cc3)n2)C(C)C(=O)NC2CCCC2)cc1 (stereo not shown),-22%
14,Cc1cc(Cc2ccc([N+](=O)[O-])cc2)c(C)cn1,-57.8%
15,CC(C)Cn1c(=O)c2c(nc3n2CCCN3CCc2ccccc2)n(C)c1=O,-76%
16,Cc1c(N(C)C)c(=O)n(-c2ccccc2)n1C,19.1%
17,COc1c(C)cc(C(=O)C2CCCN(C3CCOCC3)C2)cc1C (stereo not shown),-15.2%
18,N=c1occ(C(=O)c2cc(F)ccc2O)cc1C(=O)NC1CCCCC1,0.995%
19,CC(=O)CCCCn1cnc2c1c(=O)n(C)c(=O)n2C,20.7%
20,COc1ccc(CN(C)C(=S)Nc2ccc(Cl)cc2)cc1,-20.7%
21,COC(=O)c1ccccc1NC(=O)N1CCCC1,-11.9%
22,C=CCn1c(COc2cccc3ccc(C)nc23)nnc1SCC(=O)OC,-0.175%
